In the library only some 2.2% were active in any assay of this set; here they are far more common.
rTrxR1 inhibitor – inhibitors of rat thioredoxin reductase 1 | O89049 | recombinant rTrxR1, NADPH fluorescence consumption, selenite substrate | AID 588453 | Potency, µM (top dose mostly 114 µM), most hits filed as inhibitors | actives 1% (n = 390,000); note: nearly all actives have a fitted effect of over 65% in size
Target sequence (O89049 whole entry, looked up): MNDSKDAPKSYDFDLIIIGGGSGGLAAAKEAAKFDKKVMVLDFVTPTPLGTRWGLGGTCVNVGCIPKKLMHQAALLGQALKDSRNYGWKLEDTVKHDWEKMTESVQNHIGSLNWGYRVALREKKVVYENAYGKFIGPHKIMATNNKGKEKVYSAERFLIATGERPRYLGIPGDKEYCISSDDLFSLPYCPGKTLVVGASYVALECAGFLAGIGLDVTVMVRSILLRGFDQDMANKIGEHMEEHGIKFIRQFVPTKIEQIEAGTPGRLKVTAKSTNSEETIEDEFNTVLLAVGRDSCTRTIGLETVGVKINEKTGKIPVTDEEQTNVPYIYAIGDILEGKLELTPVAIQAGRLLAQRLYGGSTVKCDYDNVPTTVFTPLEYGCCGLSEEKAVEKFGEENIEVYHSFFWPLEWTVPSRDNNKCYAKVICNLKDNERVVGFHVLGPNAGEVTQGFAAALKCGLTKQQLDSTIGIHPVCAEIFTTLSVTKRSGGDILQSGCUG
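Rat TrxR1 (90 nM in the dispensed reagent) was pre-reduced with 400 uM NADPH for 5 min at room temperature, then incubated with compound for 15 min. After 400 uM selenite was added, NADPH fluorescence (Ex 340/Em 450 nm) was followed for 8 min.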
TrxR1 substrate – rat thioredoxin reductase 1 substrate activity | purified TrxR1 substrate turnover, NADPH consumption readout | Potency, µM (highest dose often 114 µM) | actives 0.01% (n = 390,000) | AID 588456 | O89049; note: nearly all actives have a fitted effect of over 50% in size
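Rat TrxR1, dispensed at 90 nM, was prereduced with 400 uM NADPH (final) for 5 min at ~22 deg C, then incubated with compound 15 min before 400 uM selenite. A first-read NADPH fluorescence drop versus no-compound background flagged substrates.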
BRCA1 expr act – increases BRCA1 expression; Potency, µM (titrated, usually from 46.1 µM), most hits filed as activators; MCF7-BRCA1-FFLuc reporter, luminescence, 48 h; response scale: scaled: vehicle 0%, 10 µM genistein 100%; AID 624202; actives 1.1% (n = 380,000); note: nearly all actives have a fitted effect of over 80% in size
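Activators of BRCA1 expression were detected as increased firefly luciferase luminescence in engineered MCF7 cells after 48 h compound incubation. Signals were scaled to genistein 10 microM as full activation.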
IL2 activator – activates IL-2 in a cell-based reporter assay; activation, % (series mostly up to about 46 µM); IL-2 activation reporter assay, cell-based qHTS; stimulated with anti-CD3/CD4/CD28 beads; in transgenic mouse T cells; actives 0.065% (n = 360,000); in the data active = activation above about 50%; inconclusive = mostly about 30% to 49%
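Unstimulated transgenic mouse T cells; 60-min compound exposure; bead-based TCR/CD4/CD28 stimulation; 18 h culture, 37 degrees C; dual fluorescence (EGFP, DsRed) plate cytometry.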
IDH1 R132H inh – blocks human mutant IDH1 R132H enzyme. actives 0.093% (n = 390,000). IDH1-R132H enzyme, NADPH consumption, diaphorase/resazurin fluorescence. O75874. Potency, µM (highest dose often 76.6 µM), usual class: inhibitors. AID 602179; note: nearly all actives have a fitted effect of over 65% in size
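IDH1-R132H (0.5 ug/mL) preincubated 30 min with compound, then NADPH (0.016 mM) and alpha-KG (2 mM) added; 80 min at RT, pH 7.5. Remaining NADPH coupled via diaphorase/resazurin to fluorescence (540/590 nm); concentration-response curves normalized to no-enzyme control.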
Giardia killer – Giardia lamblia killing; activity change, % at 7.66 µM, hits read low; Giardia lamblia trophozoite viability; actives 0.15% (n = 340,000); in the data active = activity change below about -80%; inconclusive = between about -30% and that limit;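 note: parasites exposed to compound for two days anaerobically before the ATP read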
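Killing of trophozoites was scored by loss of ATP luminescence after a 48 hrs anaerobic exposure to compounds at 37 deg C, using 100 cells per well.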
A number is an active result; 0 = inactive; ? = inconclusive; - = no result shown; [ ] = another dose, or the depositor's remark. Unless noted, calls come from the whole dose curve; as a rule, active = well fitted curve in the direction sought with a large enough effect; inconclusive = small, poorly fitted or top-dose-only effect, or another doubt; inactive = no such curve, though single readings can be large; an effect the other way counts as inactive or inconclusive.

SMILES	rTrxR1 inhibitor	TrxR1 substrate	BRCA1 expr act	IL2 activator	IDH1 R132H inh	Giardia killer
O=C(CSc1ncccc1C(=O)Oc1ccccc1Cl)Nc1ccccc1Cl	0	0[0.457 µM]	11µM	-	0	0
CC(=O)Nc1ccc(NC(=O)CSc2ccc(-c3ccco3)nn2)cc1	?	0	0	0	0	0
Cc1cc(C)c2nc(N3CCC(C(=O)NCc4ccccn4)CC3)sc2c1	0	0	3.98µM	0	0	0
CCOC(=O)c1c(-c2ccc(C)o2)csc1NC(=O)CN1CCCCC1	0	0	0	0	0	0
COc1ccc2c(c1)c1c(c(=O)n(-c3cc(Cl)ccc3C)c(=O)n1Cc1ccc(F)cc1)n2C	0	0	0	-	0	-
CCc1ccccc1Nc1nn2c(=O)c3ccc(C(=O)NC4CCC(C)CC4)cc3nc2s1 (configuration not stated)	0	0	0	-	0	-
C/C(=N\NC(=O)c1ccc(Cl)cc1)c1cccc(NC(=O)c2cccnc2)c1	0	0	?	0	0	0
O=C(c1ccc(CSc2ccc(Cl)cc2)cc1)N1CCCC1	0	0	10µM	0	0	0
CC(C)(C)c1ccc(/C=C/C(=O)N2CCCCC2)cc1	0	0	7.08µM	0	0	0
O=C1N/C(=C/c2ccc(N3CCOCC3)o2)C(=O)N1c1cccc(Cl)c1	3.2µM	0	0	0	0	0
O=C(CCl)Nc1ccc(N=Nc2ccccc2)cc1	0	0	0	0	0	0
COc1ccccc1NC(CC(=O)c1ccccc1)C(=O)OCC(=O)c1ccc(C)c(C)c1 (configuration not stated)	45µM	0	0	0	0	0
Cc1cccc(Sc2c([N+](=O)[O-])ncn2C)c1	?	0	0	0	0	0
O=C(Nc1ccc2oc(-c3ccncc3)nc2c1)c1ccccc1	0	0	0	0	0	0
CCNc1nc(C#N)nc(N2CCCCC2)n1	0	0	0	-	-	0
Cc1ccc2c(CC(=O)Nc3c(C(=O)Nc4cccc(Cl)c4)oc4ccccc34)coc2c1C	0	0	-	-	0	-
Cc1cc(/C=C/c2ccccc2)nc2ccccc12	0	0	-	-	-	-
CCCC(=O)Nc1ccc(C(=O)NN=C(C2CC2)C2CC2)cc1	0	0	0	0	0	0
Cc1cc(=O)c2c(o1)C(=O)c1occc1C2=O	32µM	0	0	0	0	0
O=C(CSc1nc2ccccc2c(=O)n1NC(=O)c1ccccc1)c1ccc(Cl)cc1	0	0	14µM	0	0	0
CC(C)c1cc(C(=O)NC(C)c2ccccc2)no1 (configuration not stated)	0	0	-	-	0	-
O=C(Nc1ccccc1N1CCCCC1)c1ccc([N+](=O)[O-])o1	?	0	0	0	0	?
O=C(NCC(O)c1ccccc1)c1cccs1 (configuration not stated)	0	0	7.1µM	0	0	0
Cc1ccc(C(=O)Nc2nnc(C)s2)o1	0	0	0	0	0	0
CCOC(=O)CCCCC(=O)c1[nH]c(=O)[nH]c1CSc1nc(C)cc(=O)[nH]1	3.16µM	0	0	0	0	0
SMILES	rTrxR1 inhibitor	TrxR1 substrate	BRCA1 expr act	IL2 activator	IDH1 R132H inh	Giardia killer
O=C(Cc1ccc(Br)cc1)N1CCCCCC1	0	0	10µM	0	0	0
CC(C)(C)Nc1nc(Cl)nc(Nc2ccccc2)n1	0	0	11µM	0	0	0
COc1cccc(-c2nc(S(=O)(=O)c3ccccc3)c(N3CCCCC3)o2)c1	0	0	-	-	-	-
O=c1c2[nH]c3ccccc3c2nc(SCc2cccc(F)c2)n1-c1ccccc1	0	0	-	-	0	-
Cc1cccc(C)c1NC(=S)NC(=O)CCc1ccccc1	3.5µM	0	0	0	0	0
c1ccc(Nc2nc(NCc3ccco3)nc3nccnc23)cc1	0	0	0	-	-	0
O=C1CC(NS(=O)(=O)c2ccc([N+](=O)[O-])cc2)CN1c1ccc2c(c1)OCCO2 (configuration not stated)	0	0	0	0	0	0
CC(=O)N(C1=C(N2CCOCC2)C(=O)c2ccccc2C1=O)c1ccc(C(=O)O)cc1	7.9µM	0	0	0	0	0
CC(C)N(CC(=O)Nc1ccc(Cl)cc1C(F)(F)F)C(=O)CCl	16µM	0	0	0	0	0
COc1ccc(CC(=O)c2ccc(O)cc2O)cc1	0	0	?	0	0	0
CCOC(=O)c1c(-c2ccc(C)cc2)csc1NC(=O)c1nc(SC(C)C)ncc1Cl	0	0	-	-	0	-
Fc1ccc(CSc2ncnc3c2ncn3C2CCCCO2)cc1 (configuration not stated)	0[11.4 µM]	0	7.08µM	0	0	0
COC(=O)C(Cc1c[nH]c2ccccc12)NC(=O)c1cncc(Br)c1 (configuration not stated)	0	0	0	0	0	0
CC(C)C(C(=O)O)N1C(=O)/C(=C/c2cccn2C)SC1=S (configuration not stated)	0	0	0	0	0	0
Cc1ccc2cc(NC(=O)c3ccccc3C)ccc2n1	0	0	7.1µM	0	0	0
Clc1ccc(/C=C/c2ccnc3ccccc23)c(Cl)c1	?	0	-	-	-	-
O=C(CC(Sc1ccc(Br)cc1)C(=O)O)c1ccc(F)cc1 (configuration not stated)	28.2µM	0	0	0	0	0
COc1cc(NC(=O)CSc2ccc(-c3ccco3)nn2)cc(OC)c1	35µM	0	0	0	0	0
O=C(c1ccc([N+](=O)[O-])o1)N1CCc2ccccc2C1	?	0	0	0	0	-86
Cc1ccc(CNC(=O)CSc2c3c(nc4cc(Cl)ccc24)CCCC3)o1	14µM	0	0	0	0	0
O=C(Nc1ccccc1N1CCOCC1)c1ccc([N+](=O)[O-])o1	?	0	0	0	0	-92
Cc1ccc(Nc2nc3nonc3[nH]c2=O)cc1	0	0	11.2µM	0	0	0
O=C(NCc1ccco1)c1ccc(Cn2cc([N+](=O)[O-])cn2)o1	0	0	0	0	0	0
Cc1[nH]c2ccccc2c1C(=O)CN1CCC(C)CC1	35µM	0	0	0	0	0
CC(Sc1ccsc1[N+](=O)[O-])C(=O)NCc1ccco1 (configuration not stated)	20µM	0	0	0	0	?
CCOC(=O)c1cnn(-c2ccc(C(=O)Nc3ccc(OC(F)(F)F)cc3)cc2)c1N	0	0	-	-	0	-
CCOc1ccc(NC(=O)c2cc3cc4ccc(OC)cc4nc3o2)cc1	0	0	0	0	0	0

Screening data (PubChem BioAssay)
